# PubChem BioAssay (NCATS)
# Activity calls are given as the source filed them. Calls follow the shape of the dose curve; as a rule, active = well fitted curve in the direction sought with a large enough effect (not every such curve was filed as active); inconclusive = small, poorly fitted or top-dose-only effect, or effect the other way, or another doubt; inactive = no such curve, though single readings can be large or run the other way.
# Molecular target: Pyruvate kinase PKM (Homo sapiens) (UniProt P14618)
# Sequence (P14618 whole entry, looked up): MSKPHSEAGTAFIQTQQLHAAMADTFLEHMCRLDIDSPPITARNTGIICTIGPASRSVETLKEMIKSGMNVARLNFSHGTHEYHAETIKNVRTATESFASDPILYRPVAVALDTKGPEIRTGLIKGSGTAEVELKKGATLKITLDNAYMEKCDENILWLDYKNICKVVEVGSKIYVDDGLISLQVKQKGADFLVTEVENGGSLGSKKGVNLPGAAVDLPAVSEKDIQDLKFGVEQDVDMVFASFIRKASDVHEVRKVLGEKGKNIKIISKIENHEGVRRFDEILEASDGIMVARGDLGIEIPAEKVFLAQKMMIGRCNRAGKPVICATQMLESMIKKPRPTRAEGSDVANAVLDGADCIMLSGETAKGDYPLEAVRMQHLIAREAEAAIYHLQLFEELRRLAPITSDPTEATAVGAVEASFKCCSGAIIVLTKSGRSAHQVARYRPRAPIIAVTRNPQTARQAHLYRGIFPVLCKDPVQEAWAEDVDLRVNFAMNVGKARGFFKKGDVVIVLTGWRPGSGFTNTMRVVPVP
# Experiment: qHTS Assay for Activators of Human Muscle Pyruvate Kinase (AID 954)
# Conditions: purified human muscle pyruvate kinase, luciferase-coupled luminescence, 1 h; series mostly up to 57.5 µM
# Procedure: NIH Molecular Libraries Screening Centers Network [MLSCN]
# NIH Chemical Genomics Center [NCGC]
# Wael M. Rabeh, Lyudmila Nedyalkova and Hee-Wan Park [Structural Genomics Consortium, 100 College St. Toronto, Ontario, Canada]
# Human pyruvate kinase muscle 2 enzyme was supplied as a highly purified (>95% pure) preparation by the Structural Genomics Consortium in Toronto (Ontario, Canada) and was assayed for its ability to generate ATP from ADP using phosphoenolpyruvate (PEP) as a substrate. ATP generation was detected in a coupled reaction by luciferase-mediated luminescence, an ATP-dependent process. Pyruvate kinase substrates, PEP and ADP, were present in the assay at Km and approximately […]-fold below Km respectively. The enzyme was assayed at an intermediate level of activity to screen for inhibitors and activators.
# NCGC Assay Protocol Summary:
# Three uL of substrate mix (final concentration, 50 mM imidazole pH 7.2, 50 mM KCl, 7 mM MgCl2, 0.5 mM PEP, 0.1 mM ADP, 0.01% Tween 20, 0.05% BSA) was dispensed into 1536 well plates. 23 nL of compound were delivered by a pin tool and 1 uL of enzyme mix (final concentration, 0.1 nM pyruvate kinase, 50 mM imidazole pH 7.2, 0.05% BSA) was added. Plates were incubated at room temperature for 1 hour. Two uL of detection and kinase stop mix (PKLight, Cambrex) was added, the plates centrifuged, and luminescence read by a ViewLux (Perkin Elmer) at 5 second exposure/plate. Data were normalized to the uninhibited and AC100 inhibition (no enzyme or 110 uM N-methyl-2,3-diphenyl-1,2,4-thiadiazol-5-imine; CID: 682802; LOPAC-S-4063). To monitor activation, 0.3 nM pyruvate kinase was included in one control column.
row,SMILES,outcome
1,c1ccc(C2CC2)c(OCC2=NCCN2)c1,inactive
2,CCn1cc(C(=O)O)c(=O)c2ccc(C)nc21,inactive
3,Clc1cccc(N2CCNCC2)c1,inactive
4,CN1C[C@H](CNC(=O)OCc2ccccc2)C[C@@H]2c3cccc4c3c(cn4C)C[C@H]21,inactive
5,Cc1ccc(S(=O)(=O)N[C@@H](CCCCN)C(=O)CCl)cc1,inactive
6,N#CC(C#N)=Cc1ccc(O)c(O)c1,inactive
7,CCCN1CCC[C@@H]2Cc3[nH]ncc3C[C@H]21,inactive
8,Nc1ccncc1,inactive
9,CNCC(O)c1ccc(O)cc1 (configuration not stated),inactive
10,CC(=O)[C@H]1CC[C@H]2[C@@H]3CC[C@H]4C[C@H](O)CC[C@]4(C)[C@H]3C(=O)C[C@]12C,inactive
11,NN=C(N)N,inactive
12,Cc1cccc(C)c1NC1=NCCCS1,inactive
13,O=c1[nH]c2ccccc2n1C1CCN(CCCC(c2ccc(F)cc2)c2ccc(F)cc2)CC1,inactive
14,CCCN1CCC[C@@H]2Cc3nc(N)ncc3C[C@H]21,inactive
15,NCC1(CC(=O)O)CCCCC1,inactive
16,NCC(CC(=O)O)c1ccc(Cl)cc1 (configuration not stated),inactive
17,N[C@@H]1C[C@H]1c1ccccc1,inactive
18,COc1ccccc1N1CCNCC1,inactive
19,Fc1ccc(C(OCCN2CCN(CCCc3ccccc3)CC2)c2ccc(F)cc2)cc1,inactive
20,O=c1[nH]c2ccccc2n1CCCN1CCC(n2c(=O)[nH]c3cc(Cl)ccc32)CC1,inactive
21,CCCC(C)(COC(N)=O)COC(=O)NC(C)C (configuration not stated),inactive
22,Cc1ncc(CNC(=O)N(CCCl)N=O)c(N)n1,inactive
